Drawing on PubChem BioAssay (Tox21), this text covers Potency for 40 molecules.

Molecules are shown by their SMILES. Inconclusive results are not listed. Where a call stands in place of a potency, no number is given. Calls of active or inactive are those of the source. Calls come from the whole dose curve.

A short description of this test: qHTS assay to identify small molecule agonists of the hypoxia (HIF-1) signaling pathway - cell viability counter screen (AID 1224844). Note: nearly all actives have a fitted effect of over 50% in size. The conditions noted are these: HRE-bla ME-180 viability, CellTiter-Glo luminescence, 17 h; series mostly up to 76.8 µM. The source says:
National Center for Advancing Translational Sciences [NCATS]
NIH Chemical Genomics Center [NCGC]
U.S. Environmental Protection Agency [EPA]
National Institutes of Environmental Health Sciences [NIEHS]
National Toxicology Program [NTP]
U.S. Food and Drug Administration [FDA]
Hypoxia-inducible factor-1 (HIF-1) is the major hypoxia-regulated transcription factor that controls cellular responses to low oxygen concentration. HIF-1 is composed of two subunits: hypoxia responsive HIF-1-alpha and constitutively expressed HIF-1-beta, which is also known as aryl hydrocarbon receptor nuclear translocator. During hypoxic conditions, HIF-1-alpha heterodimerizes with HIF-1-beta and translocates into the nucleus where the HIF-1 complex binds to the hypoxia-response element (HRE) and activates expression of target genes such as VEGF (vascular endothelial growth factor). The HIF-1 pathway is essential to normal growth and development, and is involved in the pathophysiology of cancer, inflammation, and ischemia.
Using a beta-lactamase reporter-gene under control of the hypoxia response element, a cell-based assay [CellSensor(TM) HRE-bla ME-180 from Life Technologies, Carlsbad, CA] was used to measure hypoxia-induced signaling. Tox21 10K library compounds were measured for their ability to induce the reporter gene activity. The cytotoxicity of the Tox21 compound library against HRE-bla ME-180 cell line was tested in parallel by measuring cell viability using CellTiter-Glo assay (Promega, Madison, WI) in the same assay wells.
Tox21 Assay Protocol Summary:
HRE-bla ME-180 cells were dispensed at 2,000 cells per well in 6 uL of assay medium containing 0.5% dialyzed FBS into black wall/clear-bottom 1536-well plates using a Multidrop Combi (Thermo Scientific, Waltham, MA) dispenser. After the assay plates were incubated at 37C and 5% CO2 for 5 hrs, 23 nL of compounds dissolved in DMSO, positive controls or DMSO only was transferred to each well of the assay plate using a Pintool station (Kalypsys, San Diego, CA). The assay plates were incubated at 37C and 5% CO2 for 17 hrs. One uL of LiveBLAzerTM B/G FRET substrate (CCF4-AM) (Life Technologies) was added to each well using a Flying Reagent Dispenser (FRD, Aurora Discovery, San Diego, CA). After 2 hr incubation at room temperature, fluorescence intensity (405 nm excitation, 460 nm and 530 nm emissions) was measured using an Envision plate reader (PerkinElmer, Shelton, CT). For cytotoxicity, 4 ul/well of CellTiter-Glo reagent was added into the assay plates using an FRD. After 30 min incubation at room temperature, the luminescence intensity was measured using a ViewLux plate reader (PerkinElmer).
For orientation: qHTS replaces the single test concentration by a dilution series.
For `C=CCc1cc(OC)c2c(c1)OCO2`, the Potency entry is “inactive”.

As for `OP(O)c1ccccc1`, the Potency entry was “inactive”.

For the molecule `ClC(Cl)(Cl)Cl`, the Potency entry was “inactive”.

With `NCCOS(=O)(=O)O`, the Potency result was “inactive”.

For the molecule `CCCC[N+](=O)[O-]`, the Potency entry is “inactive”.

In the case of `N#CN`, the Potency result was “inactive”.

In the case of `C[C@H]1CCCC(=O)CCC/C=C/c2cc(O)cc(O)c2C(=O)O1`, the Potency entry was “inactive”.

Consider `O=C(Cl)CCl`, for which the Potency result is “inactive”.

For the molecule `CN(C)C1CCCCC1`, the Potency result is “inactive”.

Consider `CCOC(=O)COc1ccc(Cl)cc1Cl`, for which the Potency entry is “inactive”.

Consider `C[N+]1(C)CCCCC1`, for which the Potency result was “inactive”.

With `BrCc1ccc(Br)cc1`, the Potency entry was “inactive”.

`CC(Cc1ccccc1)NCCCCl` (stereo not given): the Potency entry was “inactive”.

As to `O=c1[nH]c2ccccc2n1C1CCNCC1`, the Potency entry was “inactive”.

As for `Cn1c(CCCC(=O)O)nc2cc(N(CCCl)CCCl)ccc21`, the Potency entry is “inactive”.

Consider `CC(C)NCC(O)c1ccc([N+](=O)[O-])cc1` (stereo not given), for which the Potency result is “inactive”.

Consider `COC[C@@H](NC(C)=O)C(=O)NCc1ccccc1`, for which the Potency entry was “inactive”.

As for `C=CC(=O)OCCN(C)C`, the Potency entry is “inactive”.

Take `C=C(Cl)CSC(=S)N(CC)CC`: the Potency result was “inactive”.

Consider `CC(Cl)(Cl)Cl`, for which the Potency result is “inactive”.

As for `C=C(Cl)CCl`, the Potency result is “inactive”.

For `CC(C)N(Cc1ccccc1)C(=O)C(C)(C)C`, the Potency entry is “inactive”.

Consider `CC(C)(C)NC[C@H](O)c1ccc(O)cc1Cl`, for which the Potency entry is “inactive”.

Consider `CC(=O)CN(CC(C)=O)N=O`, for which the Potency entry is “inactive”.

As to `CC[C@H](O)C(C[C@H](C)N(C)C)(c1ccccc1)c1ccccc1`, the Potency result was “inactive”.

As for `O=[N+]([O-])c1cccc(CCl)c1`, the Potency entry is “inactive”.

`O=S1(=O)OCCO1`: the Potency entry was “inactive”.

For `ClCOCCl`, the Potency entry was “inactive”.

`COc1ccccc1OC`: the Potency result was “inactive”.

On to `CNC(=O)Oc1cc(C)c(N(C)C)c(C)c1`, for which the Potency entry is “inactive”.

As for `CN(C)CCc1c[nH]c2cccc(OP(=O)(O)O)c12`, the Potency entry is “inactive”.

For `CC1N=C(N)OC1c1ccccc1` (stereo not given), the Potency entry is “inactive”.

On to `CCCOc1nn(C(=O)NS(=O)(=O)c2ccccc2C(=O)OC)c(=O)n1C`, for which the Potency result was “inactive”.

As to `NNCc1ccccc1`, the Potency entry is “inactive”.

As for `C=CC1(C)OC(=O)N(c2cc(Cl)cc(Cl)c2)C1=O` (stereo not given), the Potency entry is “inactive”.

As for `CCOC(=O)c1ncn2c1CN(C)C(=O)c1c(I)cccc1-2`, the Potency result is “inactive”.

As for `O=[N+]([O-])CCO`, the Potency entry was “inactive”.

`C[C@@H](N)[C@@H](O)c1ccccc1`: the Potency result was “inactive”.

For `CCN[C@@H](C)Cc1cccc(C(F)(F)F)c1`, the Potency entry is “inactive”.

`CNC(=O)NC(O)C(Cl)(Cl)Cl` (stereo not given): the Potency entry is “inactive”.
